Results published in PubChem BioAssay AID1445 (SRMLSC, 2008).
Hit rate of the full screen: of about 220,000 compounds, about 910 (0.41%) were called active. Shown is part of a subset that was picked to be rich in actives. Measured potencies and affinities stand elsewhere. A number with no mark means an inactive call.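 How the source made its calls: active means primary inhibition above the hit cutoff, then over 50% inhibition at one or more dose response concentrations (cut at about 23% in these data, passing the limit was not always enough); inconclusive means conflicting primary data, or primary hits not chosen for dose response; inactive means low primary inhibition, or under 50% at every dose.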

Target: Aminopeptidase N (Plasmodium falciparum (isolate 3D7)) (UniProt O96935)
Sequence (O96935 whole entry, looked up): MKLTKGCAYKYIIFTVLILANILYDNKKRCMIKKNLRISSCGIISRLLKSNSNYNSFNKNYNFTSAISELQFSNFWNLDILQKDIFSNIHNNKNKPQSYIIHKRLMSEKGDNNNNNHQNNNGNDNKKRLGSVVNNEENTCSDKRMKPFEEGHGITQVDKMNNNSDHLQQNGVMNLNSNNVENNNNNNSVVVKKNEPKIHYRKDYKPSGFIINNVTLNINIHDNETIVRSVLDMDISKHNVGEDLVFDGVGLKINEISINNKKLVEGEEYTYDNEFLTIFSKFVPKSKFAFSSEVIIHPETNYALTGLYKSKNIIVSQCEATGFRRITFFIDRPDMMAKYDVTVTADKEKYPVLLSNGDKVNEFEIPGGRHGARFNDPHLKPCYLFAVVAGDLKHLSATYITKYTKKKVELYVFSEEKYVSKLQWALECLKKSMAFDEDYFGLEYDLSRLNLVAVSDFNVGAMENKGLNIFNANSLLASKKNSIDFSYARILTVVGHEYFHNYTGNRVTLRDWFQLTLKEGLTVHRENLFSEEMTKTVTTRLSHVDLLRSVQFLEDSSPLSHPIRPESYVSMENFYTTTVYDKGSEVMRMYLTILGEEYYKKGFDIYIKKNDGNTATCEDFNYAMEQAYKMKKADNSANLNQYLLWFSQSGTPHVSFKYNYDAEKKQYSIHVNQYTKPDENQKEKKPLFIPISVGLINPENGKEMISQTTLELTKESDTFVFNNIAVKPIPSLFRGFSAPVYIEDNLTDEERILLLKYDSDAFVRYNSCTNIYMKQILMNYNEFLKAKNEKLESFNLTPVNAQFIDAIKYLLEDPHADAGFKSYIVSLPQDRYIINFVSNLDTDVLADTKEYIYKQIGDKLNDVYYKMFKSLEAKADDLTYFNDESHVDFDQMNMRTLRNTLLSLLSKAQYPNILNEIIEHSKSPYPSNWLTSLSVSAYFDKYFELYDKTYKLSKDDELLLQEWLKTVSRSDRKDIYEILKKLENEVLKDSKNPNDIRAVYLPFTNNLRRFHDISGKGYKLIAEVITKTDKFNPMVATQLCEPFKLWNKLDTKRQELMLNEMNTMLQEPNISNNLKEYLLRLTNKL
Assay: P. falciparum M1AAP inhibitors, biochemical, fluorogenic H-Leu-NHMec substrate, 1536-well (AID 1445);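 further: plate controls were DMSO full reaction for no effect and no enzyme background for full effect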
Details: recombinant M1AAP, H-Leu-NHMec fluorogenic kinetic assay; at 30 µM, hits give high values unless noted

Row | SMILES | inhibition
1 | COc1cc(-c2nc3ccc4ccccc4c3c3c2CCC3)ccc1O | 8.66%
2 | Cc1ccc(CNC(=O)CSc2nc3ccsc3c(=O)n2Cc2ccccn2)cc1 | 15.8%
3 | Cc1ccc(S(=O)(=O)c2nc(NCCCn3ccnc3)sc2Cl)cc1 | 1.08%
4 | O=C(C1=C(O)C(=O)N(CCc2ccccc2)C1c1cccnc1)c1ccco1 (configuration not stated) | 9.09%
5 | COc1ccc(CC(NC(C)=O)C(=O)NC2CCN(c3c(Cc4ccccc4)c(C)nc4ncnn34)CC2)c(OC)c1 (configuration not stated) | -2.17%
6 | Cc1cccc(NC(=O)CSc2nc(-c3ccccc3)c(C#N)c(=O)[nH]2)c1C | 14.7%
7 | CCCOc1ccc(C(C)=O)cc1CSCCC#N | 11.4%
8 | CSc1nc(C)cc(C)c1C(N)=O | 6.25%
9 | N#Cc1cn(CC(=O)N2CCCc3ccccc32)c2ccccc12 | 9.27%
10 | COc1ccc(S(=O)(=O)NCc2cc(-c3ccccc3Cl)no2)cc1 | 1.55%
11 | Cc1ccc(NC(=O)CN2C(=O)c3ccccc3C2=O)nc1 | 1.04%
12 | N#Cc1c(NC(=O)CSc2nnc(-c3ccccc3)o2)sc2c1CCCC2 | 21.3%
13 | COC(=O)c1ccccc1NC(=O)Cn1c(-c2nonc2N)nc2ccccc21 | 0.73%
14 | CCOC(=O)CCCCC(=O)c1[nH]c(=O)[nH]c1CSc1nc(C)cc(=O)[nH]1 | 7.83%
15 | CC(=O)Cc1nsc(NC(=O)c2ccc(COc3ccccc3)o2)n1 | 26.3% (active)
16 | COc1ccccc1NS(=O)(=O)c1cccc(N2CC(O)=C(c3ccccc3)C2=N)c1 | 9.55%

Row | SMILES | inhibition
17 | CC1(C)Cc2c(sc3c2c(N)nc(=S)n3Cc2ccc(Br)cc2)CO1 | 5.16%
18 | Cc1cc(NS(=O)(=O)c2ccc(NC(=O)C(C(C)C)N3C(=O)c4ccccc4C3=O)cc2)nc(C)n1 (configuration not stated) | 11.3%
19 | CCOc1ccc(C(=O)N/N=C/c2ccc(-c3ccc(S(=O)(=O)Nc4ncccn4)cc3)o2)cc1 | 55.9% (active)
20 | COc1ccc(C(=O)NNC(=O)CCC(=O)Nc2cc(C)on2)cc1 | 6.61%
21 | CCC(C)(C)NC(=O)C(c1ccc(C)o1)N(C(=O)c1csnn1)c1cccc(F)c1 (configuration not stated) | 1.56%
22 | CC(=O)Nc1ccc2nc(SCC(=O)N3CCOCC3)sc2c1 | 2.3%
23 | CCN1CCN(CCCNC(=O)c2cn(CCOC)c(=O)c3c2c2ccccc2n3C)CC1 | 17.7%
24 | COc1ccccc1NC(=O)C(C)NS(=O)(=O)c1ccc(Cl)cc1 (configuration not stated) | 0.77%
25 | CCOC(CCn1c(SCC(=O)Nc2cc(C)on2)nc2ccccc2c1=O)OCC | 4.19%
26 | Cc1c(O)c(CN2CCCC2)cc2c1oc(=O)c1ccccc12 | 11.4%
27 | CCOC(=O)C1C(=O)CC(C)(O)C(C(=O)OCC)C1c1ccc(Br)cc1 (configuration not stated) | 11.1%
28 | CCCOc1nc2c(c(=O)n(C)c(=O)n2C)n1CCC | 24.2% (active)
29 | CCOC(=O)C1=C(O)/C(=C/c2ccc(-c3ccccc3C(=O)O)o2)SC1=Nc1ccc(OC)cc1 | 26.2% (active)
30 | COc1ccccc1C(=O)NNC(=O)c1ccc(Cl)cc1 | -4.03%
31 | O=C(O)Cc1sc(-c2cccnc2)nc1-c1ccc(Br)cc1 | 9.14%
32 | O=C(CNC(=O)c1ccc(S(=O)(=O)N2CCCC2)cc1)N/N=C/c1ccc(Cl)cc1 | 3.87%
